Bioassay records deposited in PubChem BioAssay by National Center for Advancing Translational Sciences (NCATS).
TDP1 cell CPT: qHTS for Inhibitors of human tyrosyl-DNA phosphodiesterase 1 (TDP1): qHTS in cells in presence of CPT; chicken DT40 Tdp1-/-;hTDP1 cells + 20 nM CPT, ATP luminescence, 48 h; Potency, µM (highest dose often 46.2 µM), for inactives: at the top dose activity change, negative = growth inhibition, actives largely listed as inhibitors; hit rate 12% among 420,000; AID 686979, 2013; further: potency means the concentration at half of the fitted maximal effect; nearly all actives have a fitted effect of over 55% in size
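Chicken DT40 Tdp1-/- cells complemented with human TDP1, 400 cells/well, exposed to compounds plus 20 nM camptothecin for at least 48 h at 37 C; viability read as ATP content by CellTiter-Glo luminescence.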
IL1B secr inh: qHTS for Inhibitors of Inflammasome Signaling: IL-1-beta AlphaLISA Primary Screen | activity change, % at 57.5 µM | hit rate 4.7% among 360,000 | THP-1 LPS/ATP IL-1B secretion, AlphaLISA, 16 h; active compounds read low; in the data active means activity change below about -50%; inconclusive means mostly about -30% to -49%
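THP-1 cells pretreated 1 hr with compounds (up to 57.5 uM final), then stimulated with LPS (250 ng/mL final) plus ATP (1.25 mM final); secreted IL-1B measured by AlphaLISA after 16 hr, decreased signal indicating inhibition.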
RORgamma inh: qHTS for inhibitors of ROR gamma transcriptional activity. hit rate 5.4% among 310,000. Potency, µM (highest dose often 53.6 µM), for the others: at the top dose activity change, negative = inhibition, most hits filed as inhibitors. Drosophila S2 Gal4-RORgamma UAS-luciferase reporter, 20 h; further: potency means the concentration at half of the fitted maximal effect; nearly all actives have a fitted effect of over 60% in size
Target sequence (P51450 whole entry, looked up, the tested form may be a part): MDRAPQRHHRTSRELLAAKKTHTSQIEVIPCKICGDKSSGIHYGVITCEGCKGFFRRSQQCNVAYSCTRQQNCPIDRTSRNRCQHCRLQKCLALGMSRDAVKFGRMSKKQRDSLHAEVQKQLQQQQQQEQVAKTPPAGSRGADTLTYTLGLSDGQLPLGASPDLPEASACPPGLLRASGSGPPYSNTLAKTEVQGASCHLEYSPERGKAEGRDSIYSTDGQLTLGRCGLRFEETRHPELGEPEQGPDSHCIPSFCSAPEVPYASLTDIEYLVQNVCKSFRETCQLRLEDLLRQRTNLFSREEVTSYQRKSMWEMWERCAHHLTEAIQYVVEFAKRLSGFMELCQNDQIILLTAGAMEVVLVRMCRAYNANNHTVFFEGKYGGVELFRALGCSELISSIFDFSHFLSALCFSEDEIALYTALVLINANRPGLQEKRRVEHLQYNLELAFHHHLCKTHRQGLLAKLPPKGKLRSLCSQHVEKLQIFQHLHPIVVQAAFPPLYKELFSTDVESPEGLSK
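Compounds are pin-transferred onto Drosophila Schneider cells expressing a copper-inducible Gal4–ROR gamma transactivation domain fusion. After 1 hr, copper sulfate is added to 700 uM final; luciferase is read 20 hr later.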
ELG1 DNA repair: qHTS screen for small molecules that inhibit ELG1-dependent DNA repair in human embryonic kidney (HEK293T) cells expressing luciferase-tagged ELG1; AID 504467, 2011; hit rate 2.3% among 330,000; Potency, µM (doses to about 46.1 µM), for the others: top-dose activity change, negative = inhibition, actives largely listed as inhibitors; HEK293T ELG1-luciferase reporter, luminescence, 16 h; DNA damage induced by 5-fluorouridine; further: potency means the concentration at half of the fitted maximal effect; nearly all actives have a fitted effect of over 55% in size
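Cells (2,000 per well) received 5-fluorouridine plus test compound or DMSO and were incubated 16 hr at 37 °C, 5% CO2. Luciferase activity was read by luminescence 30 min after ONE-Glo addition; signal suppression marked inhibition of damage-induced ELG1 function.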
TDP1 cell noCPT: qHTS for Inhibitors of human tyrosyl-DNA phosphodiesterase 1 (TDP1): qHTS in cells in absence of CPT. DT40 Tdp1-/- hTDP1 cells, no CPT, ATP luminescence, 48 h. Potency, µM (top dose mostly 46.2 µM), for the others: at the top dose activity change, negative = growth inhibition, usual class: inhibitors. hit rate 15% among 420,000. AID 686978, 2013; further: potency means the concentration at half of the fitted maximal effect; nearly all actives have a fitted effect of over 55% in size
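Luminescent ATP content (CellTiter-Glo) served as the growth readout. Knockout chicken DT40 cells expressing human TDP1 were exposed to compounds without camptothecin for a minimum 48 hr at 37 °C.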
VP16 counter: VP16 counterscreen qHTS for inhibitors of ROR gamma transcriptional activity. Drosophila S2 Gal4-VP16 UAS-luciferase, luminescence, 20 h. Potency, µM (highest dose often 53.6 µM), inactives show top-dose activity, negative = inhibition, hits mostly inhibitors. hit rate 3.5% among 310,000. AID 2546, 2010;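 further: Gal4-VP16 expression switched on by copper sulfate through the metallothionein promoter; potency means the concentration at half of the fitted maximal effect; nearly all actives have a fitted effect of over 50% in size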
Active calls of the source: *; i = inactive; ? = inconclusive; / = no result shown; [ ] = remark or other dose. This is a sample that favours compounds with a hit; in the whole collection about 21% have one here. Unless noted, the call rests on the fitted dose curve; in most records, active means well fitted curve in the direction sought with a large enough effect; inconclusive means small, poorly fitted or top-dose-only effect, or another doubt; inactive means no such curve, though single readings can be large; an effect the other way counts as inactive or inconclusive. On the % scale 0 is the no-effect control and ±100 the full control effect.

SMILES | TDP1 cell CPT | IL1B secr inh | RORgamma inh | ELG1 DNA repair | TDP1 cell noCPT | VP16 counter
COC(=O)c1ccccc1NC(=O)CSc1nc(Nc2ccccc2)nc(N2CCOCC2)n1 | ? | 0 | 37% | ? | ? | -12%
C=CCC[C@@H](Cc1ccc(F)cc1)C(=O)OC[C@@H](Cc1c[nH]c2ccccc12)NC(=O)[C@H](CC=C)CC(=O)N(CCO)Cc1ccccc1 | 21µM* | ? | / | 18µM* | ? | /
NC(c1csc(NC(=O)Nc2cccc(Cl)c2)n1)c1ccccc1Cl (stereo unspecified) | ? | -107* | / | / | ? | /
CC(=O)c1cc(CN2CCN(CCC(C)C)C(CCO)C2)cs1 (stereo unspecified) | 16µM* | 7 | -14% | 7% | ? | -16%
CCC(C)NC(=O)C1(N2C(=O)c3ccccc3C2=O)CCCC1 (stereo unspecified) | -1% | 0 | / | / | 2% | /
CNC(=S)N/N=C/c1cc(C)n(-c2ccc(Cl)c(Cl)c2)c1C | 23µM* | -8 | 0.79µM* | ? | ? | 4.5µM*
CCOc1ccc(NC(=O)CN(C)C(=O)C2CC(=O)N(Cc3ccco3)C2)cc1OCC (stereo unspecified) | -28% | 4 | / | 13% | -2% | /
O=S1(=O)c2c(Oc3cccc4ccccc34)cccc2OC(COCc2ccccc2)CN1C1CCCC1 (stereo unspecified) | 6.5µM* | 22 | / | / | 6.5µM* | /
Cc1ccc(C2N(C)c3ccccc3-c3nc4ccccc4n32)o1 (stereo unspecified) | -9% | -19 | 10µM* | 0% | -21% | -16%
COc1ccc(-n2c(-c3ccco3)nc3c(cnn3-c3ccccc3C)c2=O)cc1 | ? | 33 | 33% | ? | 23µM* | -1%
COCCCNc1ncnc2sc(C(=O)N3CCOCC3)c(C)c12 | 11% | / | / | / | -9% | /
CC(=O)Nc1ccc(N/C(N)=N/c2nc(C)cc(C)n2)cc1 | ? | -93* | -16% | 17% | ? | 3%
CC(/C=C1\SC(=Nc2cccnc2)NC1=O)=C\c1ccccc1 | 4.1µM* | -12 | 11% | -18% | 2.9µM* | 2%
O=C(Cn1nnc(-c2ccccc2)n1)Nc1ccccc1N1CCOCC1 | ? | ? | -12% | ? | 13µM* | 13%
COc1ccc(-c2noc(-c3ccc(N4CCOCC4)c([N+](=O)[O-])c3)n2)cc1 | -15% | / | / | / | -1% | /
CSc1nc(-c2ccccc2)c(-c2ccccc2)[nH]1 | -17% | -20 | 12% | 5% | ? | -12%
CC1CCN(CCCCOc2cccc(C(C)C)c2)CC1 | 16µM* | -20 | -24% | 0% | ? | 1%
CCOC(=O)CC(C)(C)/C(C)=N/Nc1ccc([N+](=O)[O-])cc1[N+](=O)[O-] | ? | 10 | ? | -2% | 15µM* | ?
CC(=O)NCCc1nc2ccccc2n1CCOc1cccc(C)c1 | ? | 4 | 20% | -7% | ? | -1%
CC1CCC(NC(=O)c2cc(C3CC3)nn2-c2ccccc2)CC1 (stereo unspecified) | ? | ? | / | -1% | ? | /
COc1cc(CNCc2c[nH]c3ccccc23)cc(OC)c1 | 5.8µM* | -84* | ? | ? | 9.2µM* | -15%
COc1ccccc1NC(=O)c1ncoc1-c1ccco1 | -11% | / | / | / | 0% | /
Cc1ccc(NCc2n[nH]c(=S)n2-c2ccccc2)c(C)c1 | -2% | 16 | 1.8µM* | 5% | -25% | ?
Cc1nnc(NC(=O)c2ccc3ccccc3n2)s1 | ? | 64 | 2.8µM* | ? | ? | 7.1µM*
CC(=O)C1=CCC(c2ccccc2)N(S(=O)(=O)c2cccc(C)c2)C1 (stereo unspecified) | 16µM* | -17 | / | / | 13µM* | /
SMILES | TDP1 cell CPT | IL1B secr inh | RORgamma inh | ELG1 DNA repair | TDP1 cell noCPT | VP16 counter
Cc1cnc(C(=O)OCc2cc(=O)n3c(C)cccc3n2)cn1 | 3% | 10 | / | ? | -14% | /
COc1cccc(C(O)c2nc(-c3ccc(Cl)cc3)cs2)c1 (stereo unspecified) | ? | 1 | / | / | ? | /
O=C(CN1CCCC1)Nc1nc(-c2ccc3c(c2)CCN3C(=O)c2ccccc2F)cs1 | ? | -12 | 9% | ? | ? | ?
CC1Cc2[nH]c(=S)[nH]c(=O)c2C(c2ccc(C(C)C)cc2)O1 (stereo unspecified) | -22% | 26 | / | / | -27% | /
Oc1[nH]c(=S)sc1/C=C1\C(c2ccccc2)=Nc2ccccc21 | ? | -26 | 26%[10 µM] | 5% | ? | -13%
COc1ccc(Nc2ncnc3c2c(-c2ccccc2)cn3-c2ccc(C)c(Cl)c2)cc1OC | -2% | / | / | / | -12% | /
OCCNc1ncnc2c1sc1nc(N3CCOCC3)c3c(c12)CCC3 | ? | -53* | -3% | ? | 15µM* | -12%
COCCCn1c(=O)/c(=C\c2ccccc2OC(F)F)s/c1=C(/C#N)C(=O)NC(C)C | -21% | 14 | -13% | -5% | -9% | 3%
CC1=CC(C)(C)N(S(=O)(=O)c2ccc(C)cc2)c2cc(C)ccc21 | 5.8µM* | 36 | ? | -1% | 5.2µM* | ?
O=c1oc(-c2ccc(Cl)cc2[N+](=O)[O-])nc2ccccc12 | ? | 55 | / | / | ? | /
O=C(Nc1ccc(F)c(Cl)c1)N1CCC2(CC1)Oc1ccccc1C(=O)N2Cc1ccccc1F | ? | / | / | / | 12µM* | /
O=C(c1cccc(C(=O)N(c2ccccn2)C2CCCCC2)c1)N(c1ccccn1)C1CCCCC1 | 12µM* | -21 | 16% | ? | 9.2µM* | -1%
CCOC(=O)N1CCN(c2ncnc3c2[nH]c2ccc(F)cc23)CC1 | 6.5µM* | -3 | ? | 12µM* | 2.1µM* | 7.1µM*
CC(C)Cc1ccc(CN2CCCC(NC(=O)c3cccc(-n4cnnc4)c3)C2)cc1 (stereo unspecified) | 21µM* | -51* | ? | ? | 23µM* | -12%
Cc1cc(C=C2C(=O)CCCC2=O)c(C)n1-c1ccccc1 | -9% | -1 | 8.9µM* | 23% | ? | -4%
O=C(C=Cc1ccccc1)NCCNC(=O)C=Cc1ccccc1 | -15% | 38 | / | / | -5% | /
